Only some compounds are listed: those with a hit (about 2.7% of all), similar ones and a draw of the others.
TrxR1 substrate: rat thioredoxin reductase 1 substrate activity; AID 588456; Potency, µM (doses to about 114 µM), inactives show at the highest dose activity change, negative = substrate turnover; actives 0.01% (n = 390,000); purified TrxR1 substrate turnover, NADPH consumption readout; further: on the % scale 0 is the no-effect control and ±100 the full control effect; nearly all actives have a fitted effect of over 50% in size
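Rat TrxR1, dispensed at 90 nM, was prereduced with 400 uM NADPH (final) for 5 min at ~22 deg C, then incubated with compound 15 min before 400 uM selenite. A first-read NADPH fluorescence drop versus no-compound background flagged substrates.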
rTrxR1 inhibitor: inhibitors of rat thioredoxin reductase 1. O89049. recombinant rTrxR1, NADPH fluorescence consumption, selenite substrate. Potency, µM (highest dose often 114 µM), inactives show at the highest dose activity change, negative = inhibition, actives largely listed as inhibitors. actives 1% (n = 390,000); further: on the % scale 0 is the no-effect control and ±100 the full control effect; nearly all actives have a fitted effect of over 65% in size
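Rat TrxR1 (90 nM in the dispensed reagent) was pre-reduced with 400 uM NADPH for 5 min at room temperature, then incubated with compound for 15 min. After 400 uM selenite was added, NADPH fluorescence (Ex 340/Em 450 nm) was followed for 8 min.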
HEK293 tox: cytotoxicity in counter-screen for GLP-1R inverse agonists; HEK293 cAMP-luciferase reporter cells, luminescence, 24 h; Potency, µM (top dose mostly 38.3 µM), for the others: top-dose activity change, negative = inhibition, most hits filed as inhibitors; actives 0.13% (n = 410,000);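 further: loss of luciferase light is scored as toxicity; on the % scale 0 is the no-effect control and ±100 the full control effect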
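Compound-treated cells are incubated 24 hr at 37 deg C under 5% CO2 after a 12 hour attachment period, then luciferase detection reagent is added and luminescence is measured following 12 min at room temperature; lowered signal indicates toxicity.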
IDH1 R132H inh: inhibitors of human mutant IDH1 R132H; O75874; AID 602179; IDH1-R132H enzyme, NADPH consumption, diaphorase/resazurin fluorescence; actives 0.093% (n = 390,000); Potency, µM (series often up to 76.6 µM), for inactives: at the highest dose activity change, negative = inhibition, usual class: inhibitors; further: on the % scale 0 is the no-effect control and ±100 the full control effect; nearly all actives have a fitted effect of over 65% in size
Target sequence (O75874 whole entry R132H, stated change not applied): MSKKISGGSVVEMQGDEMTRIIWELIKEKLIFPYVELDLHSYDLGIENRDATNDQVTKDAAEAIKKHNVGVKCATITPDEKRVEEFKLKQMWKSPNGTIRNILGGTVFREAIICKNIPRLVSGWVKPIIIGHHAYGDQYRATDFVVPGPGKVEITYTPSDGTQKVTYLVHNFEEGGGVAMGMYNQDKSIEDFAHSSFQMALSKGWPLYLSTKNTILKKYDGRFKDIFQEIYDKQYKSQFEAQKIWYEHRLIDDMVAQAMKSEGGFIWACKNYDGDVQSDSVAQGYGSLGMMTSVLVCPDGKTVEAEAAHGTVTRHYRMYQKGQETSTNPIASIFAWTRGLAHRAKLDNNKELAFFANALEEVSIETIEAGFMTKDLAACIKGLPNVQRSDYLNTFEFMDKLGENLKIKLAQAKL
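IDH1-R132H (0.5 ug/mL) preincubated 30 min with compound, then NADPH (0.016 mM) and alpha-KG (2 mM) added; 80 min at RT, pH 7.5. Remaining NADPH coupled via diaphorase/resazurin to fluorescence (540/590 nm); concentration-response curves normalized to no-enzyme control.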
GLP-1R agonist: agonists of human GLP-1 receptor | Potency, µM (doses to about 45.6 µM), inactives show top-dose activation, most hits filed as activators | P43220 | AID 624172 | HEK293 GLP-1R CRE-luciferase, luminescence, 4-6 h; cells express a hypersensitive GLP-1R form | actives 0.007% (n = 380,000); further: % of control where 0% means no effect
GLP-1R inv ag: acts as inverse agonist at human GLP-1 receptor | P43220 | HEK293 GLP-1R CRE-luciferase, luminescence, 24 h; GLP-1R form is constitutively active | Potency, µM (highest dose often 38.3 µM), inactives show at the top dose activity change, negative = inhibition, actives largely listed as inhibitors | actives 1.6% (n = 410,000) | AID 624417; further: on the % scale 0 is the no-effect control and ±100 the full control effect; nearly all actives have a fitted effect of over 55% in size
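Inverse agonists were sought by their lowering of basal cAMP reporter luciferase output in HEK293 cells stably carrying constitutively active human GLP-1R, after 24 h compound treatment.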
* = called active by the depositor; ? = inconclusive; nt = no result given; [ ] = dose if it differs, or a comment. The call rests on the fitted dose curve; in most records, active means well fitted curve in the direction sought with a large enough effect; inconclusive means small, poorly fitted or top-dose-only effect, or another doubt; inactive means no such curve, though single readings can be large; an effect the other way counts as inactive or inconclusive. Potency means the concentration at half of the fitted maximal effect.

SMILES	TrxR1 substrate	rTrxR1 inhibitor	HEK293 tox	IDH1 R132H inh	GLP-1R agonist	GLP-1R inv ag
COc1ccccc1C(=O)Nc1ccc(OCC(=O)N2CC(C)CC(C)C2)cc1 (configuration not stated)	2.4%	17.8%	4.3%	5.3%	-5.1%	10µM*
Cc1c(Cl)cccc1NC(=S)Nc1ccccn1	11.0%[57.1 µM]	23.7%[57.1 µM]	-23.1%	2.1%	6.1%	-9.0%
CCCCN(C(=O)NC(=O)C1=C(N2CCOCC2)/C(=C/c2ccccc2)CC1)S(C)(=O)=O	112.1%	14.1µM*	205.0%	-1.5%	3.6%	11.8%
CCN(CC)CCC=C(c1cccs1)c1cccs1	13.4%	22.4µM*	?	9.4%	-14.1%	?
Cc1ccccc1NC(=O)COc1ccccc1C(=O)Nc1ccccc1	4.8%	32.2%	nt	nt	nt	nt
O=C(O)/C=C(/CC(=O)O)C(=O)O	nt	nt	nt	nt	-5.1%	nt
Oc1ccc(CN2CCCCC2)c2cccnc12	9.7%	-23.8%	?	-5.3%	-11.6%	0.0%
CCn1ccnc1C(O)c1ccc(N(C)C)cc1 (configuration not stated)	12.9%[57.1 µM]	39.8µM*	9.7%	3.2%	-6.0%	-1.8%
O=[N+]([O-])c1cc([N+](=O)[O-])c2nonc2c1Nc1ccc(O)cc1	-16.0%	28.2µM*	-25.9%	5.9%	3.3%	14.9%
COc1ccc(C(=O)N/N=C/c2sc(=O)n(Cc3cccc(C(=O)O)c3)c2Cl)cc1	-16.2%	79.4µM*	-8.6%	5.4%	-3.9%	-1.4%
Cc1ccc(Cl)cc1N1CCN(S(=O)(=O)c2ccc3c(c2)OCCO3)CC1	-6.4%[57.1 µM]	15.2%	10.7%	2.8%	0.2%	10µM*
O=C(N/C(C(=O)N1CCOCC1)=C(\Sc1ncccn1)c1ccccc1)c1ccccc1	-3.9%	50.1µM*	0.8%	-1.0%	-1.7%	-8.3%
CC1CC(C)(C)CC2(C1)NC(=S)N(c1ccccc1)N2 (configuration not stated)	-7.8%	4.0%[57.1 µM]	-18.0%	-0.6%	0.3%	3.55µM*
Cc1ccc(Cl)cc1N1CCN(CCCNc2ncnc3onc(-c4ccc(F)cc4)c23)CC1	-0.5%	13.6%	2.3%	1.4%	nt	8.0%
Cc1c(CCO)sc[n+]1CC(=O)c1ccccc1	4.5%	-1.7%	nt	nt	nt	nt
COc1ccc(OCCNC(=O)c2cccc(Oc3ccc(C(F)(F)F)cc3[N+](=O)[O-])c2)cc1	-16.3%	-35.2%	?	3.4%	10.9%	4.47µM*
Cc1ccsc1/C=N/Nc1ccc(C(=O)O)cc1	-16.0%	-11.6%	2.2%	-2.0%	-8.2%	?
NS(=O)(=O)c1ccc(CCNCc2cc(Cl)ccc2OCc2ccccc2)cc1	-1.1%	23.1%	?	7.6%	-8.4%	?
CCc1ccc(NC(=O)c2ccc3c(c2)N(Cc2ccc(C)cc2)CCS3)cc1	34.0%	34.4%	2.2%	-22.3%	nt	-2.6%
COc1c(C)cc(Br)cc1C(=O)Nc1ccc(Cc2ccncc2)cc1	-5.7%	9.6%	0.4%	2.0%	4.2%	10µM*
COCCNC(=O)c1noc2c1CCc1cc(OC)ccc1-2	5.3%	?	-1.1%	2.9%	8.1%	0.0%
O=C(/C=C/c1ccc(S(=O)(=O)N2CCOCC2)cc1)NCc1ccc(Cl)cc1	4.6%[57.1 µM]	10.4%[57.1 µM]	-1.3%	0.9%	11.7%	3.55µM*
CCCCNC(=S)Nc1ccc([N+](=O)[O-])cc1	-12.1%	-19.8%	?	2.0%	-17.4%	?
S=C(NCCSCc1ccc(Cl)cc1Cl)Nc1ccccc1	-9.4%	-17.9%	-8.0%	14.4%	-0.3%	3.55µM*
Cc1cc(C)nc(SC2=CS(=O)(=O)c3ccccc32)n1	12.0%[57.1 µM]	-5.8%[57.1 µM]	-26.7%	-0.2%	-8.5%	0.7%
SMILES	TrxR1 substrate	rTrxR1 inhibitor	HEK293 tox	IDH1 R132H inh	GLP-1R agonist	GLP-1R inv ag
CCC(=O)N(CCC(Cc1ccccc1)c1ccco1)Cc1ccco1 (configuration not stated)	6.7%[57.1 µM]	19.3%[57.1 µM]	-5.3%	0.8%	11.4%	?
Cc1cc(C)cc(NC(=O)c2cc(S(=O)(=O)NCCC3=CCCCC3)ccc2F)c1	-0.6%[57.1 µM]	7.5%[57.1 µM]	-6.8%	-5.2%	nt	?
O=C(CCl)N1N=C(c2ccco2)CC1c1ccco1 (configuration not stated)	4.2%	2.51µM*	?	-4.3%	0.6%	2.24µM*
COc1ccc(NC(=O)CCCSc2nc(-c3ccco3)cc(C(F)(F)F)n2)cc1OC	-3.2%	7.1%	-8.5%	-5.0%	8.5%	11.2µM*
COCC(C)NC(=O)c1noc2c1CCc1cc(OC)ccc1-2 (configuration not stated)	0.5%	10µM*	3.3%	22.5%	2.9%	0.0%
Oc1ccc2c(c1)OCC1(O)Cc3cc(O)c(O)cc3C21 (configuration not stated)	7.8%	4.47µM*	?	-2.7%	-1.6%	?
COc1ccc(C(C(=O)Nc2ccc3c(c2)OCO3)N(C)C(=O)Cc2c[nH]c3ccccc23)cc1 (configuration not stated)	2.4%[57.1 µM]	9.2%[57.1 µM]	-9.0%	0.2%	6.9%	2.24µM*
Cc1ccc2oc(C(=O)Nc3ccc(S(=O)(=O)Nc4nc(C)cc(C)n4)cc3)cc(=O)c2c1	-8.6%	3.1%	0.0%	16.4%	nt	5.3%
CC1(C#N)c2ccccc2C(Br)=CN1C(=O)c1ccccc1 (configuration not stated)	-5.2%	15.5%	5.4%	6.0%	10.3%	-7.1%
Cc1cccc2c(=O)cc(CSc3ccccc3NC(=O)c3cccc(F)c3)[nH]c12	-1.5%[57.1 µM]	14.5%[57.1 µM]	-2.1%	7.1%	nt	-17.3%
CCn1ccc2cc(S(=O)(=O)N3CCC(C(=O)NCC(C)c4ccccc4)CC3)ccc21 (configuration not stated)	0.5%[57.1 µM]	17.0%[57.1 µM]	-12.3%	2.2%	nt	5.6%
Cc1ccc(-c2nc(CS(=O)(=O)CC(=O)N3CCN(c4ccccc4)CC3)c(C)o2)cc1	9.2%	22.4%	-10.1%	4.2%	nt	?
O=C(NCc1ccccc1Cl)c1cc(-c2ccccc2)n[nH]1	5.4%	20.5%	-5.4%	4.2%	nt	-22.9%
CCCCNc1c(-c2cccc(SC(C)CC)c2)nc2ccc(Cl)cn12 (configuration not stated)	-6.0%[57.1 µM]	13.4%[57.1 µM]	1.2%	5.6%	8.3%	10µM*
